Inconclusive results are not listed. Active and inactive are the calls of the source. Calls follow the shape of the dose curve; as a rule, active = well fitted curve in the direction sought with a large enough effect; inconclusive = small, poorly fitted or top-dose-only effect, or another doubt; inactive = no such curve, though single readings can be large or run the other way.
Assay: qHTS for Inhibitors of the vitamin D receptor (VDR): Hit Validation using a Texas Red Assay (AID 602201)
Conditions: VDR coregulator binding, Texas Red fluorescence polarization, agonist-bound VDR ligand-binding domain; series mostly up to 57.1 µM
How it was run: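 After a 2-hour room-temperature incubation, polarization of Texas-Red emission was read (Ex 595 nm/Em 615 nm). Final mix contained 7 nM Texas Red, 1.5 uM VDR-LBD and LG19078.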
Potency is read from the fitted curve at half-maximal effect.

Q: For `CC(C)CN1C(=O)/C(=C(/C#N)C(=O)NC2CCCCC2)c2ccccc21`, which Potency is on record?
A: Its Potency is 3.55 µM (active).

Q: Which Potency does the source give for `Cc1nnc(NC(=O)c2nc(S(=O)(=O)Cc3ccccc3)ncc2Cl)s1` here?
A: Its Potency is 22.4 µM (active).

Q: Which Potency does the source give for `CC(C)(C)C(=O)Nc1ccc2c(c1)C(=O)C(=O)c1ccccc1-2` here?
A: The Potency was 3.16 µM (active).

Q: With `O=S1(=O)C=C(Sc2nnc(-c3ccccc3)o2)c2ccccc21` as the molecule, how does the Potency read?
A: The Potency was 3.16 µM (active).

Q: For `CCOc1cc(/C=C2\COc3ccccc3C2=O)cc(Br)c1OCC(=O)N(C)C`, which Potency is on record?
A: Its Potency is “inactive”.

Q: Which Potency does the source give for `c1ccc(CCc2nn3c(Cc4ccccc4)nnc3s2)cc1` here?
A: The Potency was 28.2 µM (active).

Q: With `O=[S@]1Oc2ccccc2-c2ccccc21` as the molecule, how does the Potency read?
A: Its Potency is “inactive”.

Q: Which Potency does the source give for `Oc1ccc(N=C/C=C/c2cccc(Br)c2)cc1-c1nc2ccccc2s1` here?
A: Its Potency is 15.8 µM (active).

Q: For `CN1C(=O)C(Cl)(Cl)C(=O)c2ccccc21`, which Potency is on record?
A: Its Potency is “inactive”.

Q: For `Cc1nc(NC(=O)c2ccc(Cl)cc2)sc1Cc1ccc2c(c1)OCO2`, which Potency is on record?
A: The Potency was “inactive”.

Q: Which Potency does the source give for `COc1ccc(OCc2nnc3n2N=C(c2ccccc2)C(CC(=O)O)S3)cc1` (stereo not given) here?
A: Its Potency is 3.16 µM (active).

Q: For `Nc1ncnc2c1ncn2[C@@H]1O[C@H](CNCc2ccc(-c3cc(C(F)(F)F)ccc3Cl)o2)[C@@H](O)[C@H]1O`, which Potency is on record?
A: The Potency was “inactive”.

Q: For `COc1ccc(OC)c(/C=C/C(=O)c2ccc(Cl)cc2)c1`, which Potency is on record?
A: The Potency was 28.2 µM (active).

Q: For `CCC(=O)Nc1cccc(C(=O)/C=C/c2cc(Br)ccc2OC)c1`, which Potency is on record?
A: The Potency was 28.2 µM (active).

Q: With `CCS(=O)(=O)c1ncc(Cl)c(C(=O)Nc2ccc(S(=O)(=O)N3CCCC(C)C3)cc2)n1` (stereo not given) as the molecule, how does the Potency read?
A: Its Potency is 3.55 µM (active).

Q: With `NC(=O)COc1ccc(C(=O)/C=C2/C(=O)Nc3ccccc32)cc1` as the molecule, how does the Potency read?
A: The Potency was “inactive”.

Q: Which Potency does the source give for `Cc1ccc(CSC2=NS(=O)(=O)c3ccccc32)cc1` here?
A: Its Potency is 7.94 µM (active).

Q: Which Potency does the source give for `c1ccc(-c2nnc3sc(-c4csc5c4CCCC5)nn23)cc1` here?
A: The Potency was 22.4 µM (active).

Q: For `NC(=O)COc1ccc(/C=C2\C(=O)ON=C2c2ccccc2)cc1`, which Potency is on record?
A: The Potency was 25.1 µM (active).

Q: With `COc1cc(/C=C2\C(=O)ON=C2c2ccccc2)cc(Br)c1O` as the molecule, how does the Potency read?
A: The Potency was “inactive”.

Q: Which Potency does the source give for `COc1cccc(C(=O)Oc2ccccc2/C=C\C(=O)c2cc3ccccc3o2)c1` here?
A: Its Potency is 3.16 µM (active).

Q: For `CN(C)c1ccc(C=Nc2ccc(N(C)C)cc2)cc1`, which Potency is on record?
A: The Potency was 17.8 µM (active).

Q: With `Cc1ccc(C=Nc2ccc(N(C)C)cc2)o1` as the molecule, how does the Potency read?
A: Its Potency is 20 µM (active).

Q: With `COc1ccc(C(Nc2cc(C)ccn2)c2ccc3ccc(C)nc3c2O)cc1` (stereo not given) as the molecule, how does the Potency read?
A: Its Potency is 14.1 µM (active).

Q: Which Potency does the source give for `O=[N+]([O-])c1ccc(C2=Nn3c(Cn4nnc5ccccc54)nnc3SC2)cc1` here?
A: Its Potency is 25.1 µM (active).

Q: Which Potency does the source give for `Cc1nc2ccc(N=NN(C)C)cc2[nH]1` here?
A: The Potency was “inactive”.

Q: Which Potency does the source give for `O=C(/C=C/c1ccccc1Cl)c1cccnc1` here?
A: Its Potency is “inactive”.

Q: With `Oc1cc2c(cc1C(c1ccc(Cl)c(Cl)c1)N1CCCC1)OCO2` (stereo not given) as the molecule, how does the Potency read?
A: Its Potency is 8.91 µM (active).

Q: With `CN(C)c1ccc(C(=S)N2CCN(c3ccc([N+](=O)[O-])cc3)CC2)cc1` as the molecule, how does the Potency read?
A: Its Potency is “inactive”.

Q: With `O=C(O)c1cccc(CN2C(=O)S/C(=C/c3cccc([N+](=O)[O-])c3)C2=O)c1` as the molecule, how does the Potency read?
A: The Potency was 20 µM (active).

Q: With `N#Cc1c(Nc2ccc(Cl)cc2)s[nH]c1=O` as the molecule, how does the Potency read?
A: The Potency was “inactive”.

Q: Which Potency does the source give for `Cc1ccc(S(=O)(=O)CCC(=O)c2cccc([N+](=O)[O-])c2)cc1` here?
A: Its Potency is 3.55 µM (active).

Q: Which Potency does the source give for `O=C(/C=C/c1ccc(Cl)c([N+](=O)[O-])c1)c1cccnc1` here?
A: Its Potency is 4.47 µM (active).

Q: With `Cc1oc2c(c1C(=O)c1ccc(Cl)cc1)C(=O)C(=O)c1ccccc1-2` as the molecule, how does the Potency read?
A: Its Potency is 3.98 µM (active).

Q: Which Potency does the source give for `O=[N+]([O-])c1ccccc1-c1ccc(C(=S)N2CCCC2)o1` here?
A: Its Potency is “inactive”.

Q: For `CCCOc1ccc(/C=C2/C(=O)ON=C2C)cc1OCC`, which Potency is on record?
A: The Potency was 15.8 µM (active).

Q: For `CC(NC(=O)c1sc2cc([N+](=O)[O-])ccc2c1Cl)C(C)(C)C` (stereo not given), which Potency is on record?
A: The Potency was 3.55 µM (active).

Q: Which Potency does the source give for `CC(=O)Nc1cccc(C(=O)/C=C/c2ccc(Br)cc2)c1` here?
A: The Potency was 5.62 µM (active).

Q: With `FC(F)(F)c1cccc(Sc2nc(-c3ccccc3)nnc2C(F)(F)F)c1` as the molecule, how does the Potency read?
A: Its Potency is “inactive”.

Q: Which Potency does the source give for `O=C1C=C(c2ccccc2)C(=O)N1Nc1ccccc1` here?
A: Its Potency is 3.55 µM (active).
